# FECH block = human FECH heme synthesis enzyme inhibition. P22830. purified FECH, Ni-mesoporphyrin absorbance 550 nm. calls only at 10 µM (by protocol). 20,000 compounds, 3.3% hits. AID 1671448;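 active means enzyme reaction rate more than 3 SD below the solvent-only control wells on the same plate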;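 further: lower slope than DMSO wells means FECH inhibition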
# Target sequence (P22830 whole entry, looked up): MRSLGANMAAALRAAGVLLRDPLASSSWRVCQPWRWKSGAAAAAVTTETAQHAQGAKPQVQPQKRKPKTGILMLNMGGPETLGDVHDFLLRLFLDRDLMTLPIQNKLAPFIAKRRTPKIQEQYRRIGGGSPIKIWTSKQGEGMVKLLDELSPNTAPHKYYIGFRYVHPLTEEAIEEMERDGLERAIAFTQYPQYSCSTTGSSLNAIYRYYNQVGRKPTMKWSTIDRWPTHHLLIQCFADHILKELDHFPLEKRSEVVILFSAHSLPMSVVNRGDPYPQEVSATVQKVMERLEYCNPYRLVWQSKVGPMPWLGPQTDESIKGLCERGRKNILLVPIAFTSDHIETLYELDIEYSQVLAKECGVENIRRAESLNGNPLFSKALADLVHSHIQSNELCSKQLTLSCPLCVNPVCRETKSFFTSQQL
# Calls only; 0 = inactive; + = active, no number. The sample as a whole holds a higher share of hits than the screen did.
SMILES,FECH block
Cc1cc(C)n2nc(N(Cc3ccccc3C)S(=O)(=O)c3ccccc3)nc2n1,0
OCCN1CCN(c2nc(Nc3ccc(Cl)cc3)c3cnn(-c4ccccc4)c3n2)CC1,+
Cc1ccc(-c2cc(N3CCN(S(=O)(=O)c4ccc(CC(C)C)cc4)CC3)ncn2)cc1,0
COc1ccccc1CNC(=O)c1nc[nH]c1C(=O)N1CCC(O)(c2ccc(Cl)cc2)CC1,+
Cc1cccn2c(CC(=O)N3CCc4nc[nH]c4C3)cnc12,0
CN1CCCNC(=O)C12CCN(C(=O)c1nc3ccccc3[nH]1)CC2,0
Cn1c(=O)n(CCN2CCOCC2)c(=O)c2cnc(-c3ccncc3)nc21,0
COc1ccccc1N1CC(NC(=O)c2cnn3ccn(C)c23)CC1=O (stereo not given),0
COC(=O)C1Cc2nc[nH]c2CN1C(=O)c1oc2cc(OC)ccc2c1C (stereo not given),0
CCc1c(C)nc2ncnn2c1Sc1ccc(NC(=O)c2cccs2)cc1,0
Cn1nc2c(c1C(=O)N[C@@H]1c3ccccc3C3(CCNCC3)[C@H]1O)CCCC2,0
Cn1nc(CO)c2c1CCN(C(=O)c1cccc(CC3CCNCC3)c1)C2,0
CCCc1c(C)nc2ncnn2c1Sc1ccc(NC(=O)c2ccccc2C)cc1,+
Cc1cc(C)n2nc(CN(C(=O)C3CCCCC3)c3ccc(Cl)cc3)nc2n1,+
CCN1C(SCC(=O)Nc2c(C)cccc2C)=NS(=O)(=O)c2ccccc21,+
CCCn1cnc2nc(CSc3ccccc3NC(=O)c3ccc(Cl)cc3)cc(=O)n21,+
Cc1c(-c2ccc(F)cc2)[nH]c2ccc(CNC(=O)[C@H](C)n3cnnn3)cc12,0
CCc1cccc(N2C(=O)N(CC(=O)NC3CCCCC3)c3ccccc3S2(=O)=O)c1,0
COc1cccc(-c2cc(N3CCN(S(=O)(=O)c4c(C)noc4C)CC3)ncn2)c1,+
CCC1CCCCN1C(=O)c1cccc(NC(=O)C2CCCC2)c1 (stereo not given),0
OCCN1CCN(c2nc(Nc3ccc(F)cc3)c3cnn(-c4ccccc4)c3n2)CC1,0
Cc1ccc(NCc2cc(=O)n3[nH]c(NCc4ccccc4)nc3n2)cc1Cl,0
CCc1cc(Sc2ccccc2NC(=O)c2cccc(Cl)c2)n2ncnc2n1,0
Cc1ccccc1-c1nc2nc(CNc3cccc(Cl)c3)cc(=O)n2[nH]1,0
COc1cccc(NCc2cc(=O)n3[nH]c(-c4ccccc4C)nc3n2)c1,+
SMILES,FECH block
Cc1cccc(CNC(=O)c2ccccc2NC(=O)Cn2cc(Cl)cn2)c1,0
Cc1cc(N2CCC(Cc3ccccc3)(C(=O)O)CC2)nc2ccccc12,0
COc1ccc(CNc2nc3nc(CNc4ccccc4Cl)cc(=O)n3[nH]2)cc1,0
CCCSCCCNc1nc(-c2nnc(-c3cccc(C)c3)o2)nc2ccccc12,0
O=C1C2CC=CCC2C(=O)N1c1nc2n(n1)C(c1ccccc1)C=C(c1ccc(Cl)cc1)N2 (stereo not given),0
Cc1cccc(N(Cc2nc3nc(C)cc(C)n3n2)C(=O)c2ccccc2C)c1,+
CCCC(=O)Nc1ccc(Sc2c(CC)c(C)nc3ncnn23)cc1,0
Cc1ccc(NCc2cc(=O)n3[nH]c(-c4ccccc4C)nc3n2)cc1,+
Cc1cc(N2CCOCC2)nc(N2CCN(S(=O)(=O)c3ccccc3F)CC2)n1,0
FC(F)(F)c1ccc(-c2ccnc3[nH]ccc23)nc1,0
COc1nc(C)c(C(=O)NC(C)c2ccc(O)c(F)c2)s1 (stereo not given),0
Cc1nn(-c2cc(N3CCCC3)ncn2)c(C)c1CCC(=O)NC1CCCCCC1,0
c1ccc2c(-n3cnnc3CN3CCOCC3)cccc2c1,0
CC(C)n1cnc2nc(CSc3ccccc3NC(=O)Cc3ccccc3)cc(=O)n21,0
CCc1[nH]c2ccc(CNC(=O)Cc3ccc4c(c3)NC(=O)CO4)cc2c1C,0
Cc1ccc(N(Cc2nc3nc(C)cc(C)n3n2)S(=O)(=O)c2ccccc2)cc1,+
CC1Cc2ccccc2N1S(=O)(=O)c1ccc2c(c1)CCN2C(=O)CCC(=O)N1CCCCCC1 (stereo not given),0
O=c1cc(CNc2cccc(C(F)(F)F)c2)nc2nc(NCc3ccccc3)[nH]n12,0
CC(c1cccc(-c2ccc3nc[nH]c3c2)c1)N(C)C (stereo not given),0
Cc1cc(NC(=O)C(C)Oc2ccccc2)n(-c2ncnc3c2cnn3-c2cccc(C)c2C)n1 (stereo not given),0
O=C(NC[C@@H]1CCNC[C@H]1O)C12C[C@H]3C[C@@H](C1)CC(c1ccccc1)(C3)C2,0
CC(=O)Nc1ccc(S(=O)(=O)N2CCN(c3nc(C)cc(N4CCCC4)n3)CC2)cc1,0
O=C(CCC(=O)N1CCN(CC2CCCO2)CC1)NC1CCCC1 (stereo not given),+
Cc1ccc(OCC(=O)Nc2cc(C)nn2-c2ncnc3c2cnn3-c2ccc(Cl)cc2)cc1,0
Cc1cccc(-c2nc3nc(CN4CCN(c5ccc(F)cc5)CC4)cc(=O)n3[nH]2)c1,0
SMILES,FECH block
COc1ccc(Nc2nc(N3CCN(CCO)CC3)nc3c2cnn3-c2ccccc2)cc1,0
CNC(=O)c1ccc(Cn2c(=O)c3cc(OC)c(OC)cc3n(CC(=O)Nc3cccc(C)c3)c2=O)cc1,0
CCc1c(C)nc2ncnn2c1Sc1ccccc1NC(=O)c1ccccc1C,0
CC(C)(C)NC(=O)c1ccccc1NC(=O)CN1c2ccc(F)cc2-c2ccccc2S1(=O)=O,0
CC(C)CC(=O)Nc1ccnn1C1CCN(C(=O)c2cncc(F)c2)CC1,0
Cc1cc(C)n2nc(CN(C(=O)C3CCCCC3)c3cccc(Cl)c3)nc2n1,0
O=C1NCC2(CCCN(Cc3cccc(-c4ccccc4)c3)CC2)O1 (stereo not given),0
COc1ccccc1NCc1cc(=O)n2[nH]c(-c3ccc(C(C)(C)C)cc3)nc2n1,0
CC(=O)N[C@@H]1C[C@H](Cc2ccccc2)O[C@H](c2coc3ccccc3c2=O)C1,0
COc1ccccc1NCc1nc2nc3c(c(=O)n2[nH]1)CCC3,0
CCN(CC)C(=O)c1cn(C2CCN(C(=O)C3(N)CCCC3)CC2)nn1,0
COc1ccc(NCc2cc(=O)n3[nH]c(NCc4ccccc4)nc3n2)cc1,0
Cc1ccccc1NCc1cc(=O)n2[nH]c(-c3ccc(C(C)(C)C)cc3)nc2n1,+
CCN(CC)c1ncc(NS(=O)(=O)c2ccc(OC)c(Cl)c2)cc1C(=O)O,0
COc1ccc(C(=O)Nc2ccccc2SCc2cc(=O)n3c(ncn3C(C)C)n2)cc1OC,0
CSc1nc(Nc2ccc(C(C)C)cc2)c(C#N)c(-c2ccc(Cl)cc2)n1,0
COc1ccc(Nc2nc(NCCCOC(C)C)nc3c2cnn3-c2ccccc2)cc1,0
Cc1cccc(-c2nc3nc(CN4CCN(c5ccccc5)CC4)cc(=O)n3[nH]2)c1,0
CCn1c(=O)n(CCOc2ccc(F)cc2)c(=O)c2cnc(-c3ccc(OC)cc3)nc21,0
Cn1ncc2c(NCc3cn[nH]c3-c3cccs3)nc(C(C)(C)C)nc21,0
CC(C)n1cnc2nc(CSc3ccccc3NC(=O)c3ccc(Br)cc3)cc(=O)n21,0
O=C1CN(Cc2cccc(Br)c2)S(=O)(=O)c2ccccc2N1Cc1cccc(F)c1,0
CCc1ccccc1NCc1cc(=O)n2[nH]c(-c3ccc(C(C)(C)C)cc3)nc2n1,+
Cc1ccc(S(=O)(=O)NCc2nc3cccnc3n2C(C)C)cc1C,0

# Screening results deposited in PubChem by Corson Lab, School of Medicine, Indiana University.
